From PubChem BioAssay (NCI) come the findings set out here.

Compounds without any hit were thinned out: in the full panel of roughly 83,000, 20% have a hit.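 In brief: 96-well plates, 48 h treatment, single concentration, percent growth endpoint.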 A number with no mark means an inactive call. Activity calls are given as the source filed them. The calls were made as follows: active = growth percent below 10; inactive = the rest.

The test system of this test is MDA-MB-468 breast. Briefly: NCI-60 one-dose screen, 48 h (100 = growth as untreated, 0 = no growth, -100 = all killed). The following applies: 10 µM unless noted.
`COc1cc(-c2csc(NC(=O)Nc3ccc(C(F)(F)F)cc3)n2)cc(OC)c1OC`: the growth was -8.63% (active).

Turning to `Nc1c(C(=O)Nc2ccncc2)sc2nc3c(cc12)CCCCC3`, the growth is 54.2%.

Consider `Cc1ccc(S(=O)(=O)N2CCCN(c3nc(-c4ccccc4)nc4nc(-c5ccccc5)oc34)CC2)cc1`, for which the growth was 109%.

`CCCC(=O)Oc1ccc(CC)cc1`: the growth is 117%.

As to `CC1=NC2=Nn3c(c4cnn(-c5ccccc5)c4n/c3=N\N)NN2C(c2ccccc2)=C1`, the growth was 73.9%.

Take `COc1cc(CN(c2ccc(Cl)cc2)C2OC(=O)c3ccccc32)cc(OC)c1OC` (centres undefined): the growth was 16.8%.

`C[C@]12CC[C@@H]3c4cc(O)c(O)cc4CC[C@H]3[C@@H]1CC[C@@H]2O`: the growth is 72.1%.

As for `Cc1ccc(Nc2ncnc3c2c(C)nn3-c2ccc([N+](=O)[O-])cc2)cc1`, the growth is 84.2%.

Turning to `Clc1ccc(-c2nc(-c3ccco3)cn3ccnc23)cc1`, the growth was -5.8% (active).

For the compound `Cc1cc(Nc2nc(N[C@@H](C)c3ncc(F)cn3)ncc2Cl)n[nH]1`, the growth is 100%.

With `COc1ccc(S(=O)(=O)NC2c3ccccc3CC2O)cc1OC` (centres undefined), the growth was 111%.

In the case of `Clc1ccc(I)c2ccccc12`, the growth is 107%.

Take `NC(C(=O)O)c1ccc([N+](=O)[O-])cc1` (centres undefined): the growth was 111%.

As for `COc1ccc(-c2ccc3c4c(cccc24)C(=O)N(N2C(=O)c4cccc5cccc(c45)C2=O)C3=O)cc1`, the growth is 96.5%.

Regarding `Cn1c2ccc(Br)cc2c2c3c(c4c5cc(F)ccc5oc4c21)C(=O)N(O)C3=O`, the growth was 108%.

As to `CCN1C(=O)/C(=C/C=C/N(C)c2ccccc2)SC1=S`, the growth was 89.1%.

With `Nc1cc(C(=O)O)cc(C(=O)O)c1`, the growth is 112%.

Consider `CC(C)C[C@H](NC(=O)CCn1ccc2ccccc2c1=O)B(O)O`, for which the growth was 6.61% (active).

As to `CC[C@@](C)(NC(=O)[C@H](C)NC(=O)CCNC(=O)C(C)(C)NC(=O)[C@H](C)NC(=O)[C@@H]1CCCN1C(=O)[C@@](C)(CC)NC(=O)[C@H](Cc1ccccc1)NC(=O)C1CCCN1C(=O)C(C)(C)NC(=O)C1CCCN1C(=O)C(C)(C)NC(C)=O)C(=O)NCCC(=O)N[C@@H](CC(C)C)C(=O)NC(C)(C)C(=O)NCCC(=O)N[C@@H](CC(C)C)C(=O)NC(C)(C)C(=O)NC(C)(C)C(=O)N[C@@H](CC(C)C)C(=O)NCCC(=O)NCO` (some centres undefined), the growth was -91.9% (active).

For the compound `COc1ccc(-n2cc(-c3ccccc3)c3c(SCC(=O)N/N=C/c4ccc([N+](=O)[O-])cc4)ncnc32)cc1`, the growth is 98%.

Consider `COc1cc(-c2nn(C)nc2-c2cc3ccccc3s2)cc(OC)c1OC`, for which the growth was 39.8%.

For the compound `Fc1ccc(-c2cc3nc(C(Cl)Cl)nc(-c4ccc(F)cc4)n3n2)cc1`, the growth is -63.6% (active).

On to `CCN(c1ccccc1)S(=O)(=O)c1cc([N+](=O)[O-])ccc1Cl`, for which the growth is -4.6% (active).

With `Cc1ccc(C(=O)c2ccc(CC(=O)N=Nc3c(O)[nH]c4ccc(OC(F)(F)F)cc34)n2C)cc1`, the growth was 108%.

In the case of `O=S(=O)(NCCNc1nccc(-c2c(-c3ccc(F)c(O)c3)nc3sccn23)n1)c1ccc(O)cc1`, the growth was 31.4%.

Take `CCCCOCCOCCOCc1cc2c(cc1Br)OCO2`: the growth is 102%.

Take `CC(Br)C(OC(=O)c1ccccc1Cl)c1cc2c(cc1Br)OCO2` (centres undefined): the growth was 66.4%.

In the case of `COc1cc(C2CC(=O)Nc3n[nH]c(-c4ccccc4)c32)cc(OC)c1OC` (centres undefined), the growth is 38.5%.

For `O=C(Nc1ccccc1C(=O)NCC1CC1)c1cccs1`, the growth was 102%.

For the compound `CCN(CC)c1ccc2nc3c4ccccc4c(=NC(=O)c4ccccc4-c4c5ccc(N(CC)CC)cc5[o+]c5cc(N(CC)CC)ccc45)cc-3oc2c1`, the growth is -59.2% (active).

`C#CCn1cc(/C=N/Nc2nc(-c3ccc(Br)cc3)cs2)c2ccccc21`: the growth was 105%.

On to `O=C1c2ccccc2NC(c2cn(-c3ccccc3)nc2-c2cccs2)N1Cc1ccccc1` (centres undefined), for which the growth is 95.4%.

Regarding `CCOC(=O)c1nnn(C(Cc2ccccc2Cl)C(=O)OCC)c1C` (centres undefined), the growth was 110%.

Regarding `CCSc1ncnc2c1ncn2C1OC(CO)C(O)C1O` (centres undefined), the growth is 15.8%.

For `Cc1ccc(/C=C(\C#N)n2nnc3cc(Cl)c(Cl)cc32)cc1`, the growth was 22.3%.

In the case of `CN(C)c1ccc(/C=N\NC(=O)c2ccc3nc(-c4ccc(Cl)cc4)[nH]c3c2)cc1`, the growth was 76.1%.

With `COc1ccc(-c2nn(-c3cccc(NC(=O)c4cc(C(F)(F)F)cc(C(F)(F)F)c4)c3)cc2-c2ccncc2)cc1Cl`, the growth was 61.4%.

On to `COc1ccc(N2CCC(=S)NC2=S)cc1`, for which the growth was 97.7%.

Turning to `COc1ccc(-c2cc(C(=O)N=Nc3c(O)[nH]c4ccccc34)no2)cc1`, the growth was 106%.
